CYP2C9 inhib – inhibitors of human CYP2C9; P11712; 20% of 96,000 active; CYP2C9 Supersomes, luciferin-H conversion, luminescence; inhibition, % at 5 µM;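 active means blocking of liver enzyme CYP2C9 beyond about 50% at 5 µM, limit read from the data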
sEH activator – activators of human soluble epoxide hydrolase; purified human sEH enzymatic activity, activator screen; P34913; 0.04% of 91,000 active; activation, % at 2 µM; in the data active means activation above about 37%
CYP2C19 act – increases human CYP2C19 enzyme activity; P33261; recombinant CYP2C19, luciferin-H EGE luminescence; stronger effect = higher value; 0 = fully inhibited enzyme, 1 = untreated enzyme; 96,000 tested, under 10 active; activation factor at 5 µM; AID 1025;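 active means activation factor of at least 2 at 5 µM in the primary screen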;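 further: 0 = wells with 2.5 mM tranylcypromine and 1 = vehicle-only wells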
Target sequence (P33261 whole entry, looked up): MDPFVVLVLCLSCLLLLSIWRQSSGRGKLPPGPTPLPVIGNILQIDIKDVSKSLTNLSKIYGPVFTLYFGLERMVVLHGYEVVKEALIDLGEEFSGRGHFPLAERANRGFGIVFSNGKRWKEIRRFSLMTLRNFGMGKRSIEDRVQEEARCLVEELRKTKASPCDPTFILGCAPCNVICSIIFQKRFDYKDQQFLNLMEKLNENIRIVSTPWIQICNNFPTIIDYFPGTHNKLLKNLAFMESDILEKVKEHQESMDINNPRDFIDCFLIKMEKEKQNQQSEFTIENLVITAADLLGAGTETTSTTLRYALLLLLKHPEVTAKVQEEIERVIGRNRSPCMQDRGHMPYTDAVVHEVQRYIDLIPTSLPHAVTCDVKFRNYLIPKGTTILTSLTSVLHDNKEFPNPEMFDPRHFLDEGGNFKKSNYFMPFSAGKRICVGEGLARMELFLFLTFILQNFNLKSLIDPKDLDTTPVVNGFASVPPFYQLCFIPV
CYP2C9 activ – CYP2C9 (human) activation. activation factor at 5 µM. AID 1024. 1.4% of 96,000 active. recombinant CYP2C9, luciferin-H conversion, luminescence; stronger effect = higher value; factor 1 = untreated enzyme, 0 = blocked;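 active means activation factor of 2 or more for CYP2C9 at a 5 µM dose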;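 further: 0 = sulfaphenazole-blocked wells and 1 = vehicle-only wells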
CYP2C19 inhib – human CYP2C19 inhibition; AID 778; inhibition, % at 5 µM; P33261; CYP2C19 Supersomes, luciferin-H EGE luminescence, 30 min; 21% of 96,000 active;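 active means CYP2C19 inhibition above a set limit at 5 µM in the primary screen, cut at about 50% in these data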;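 further: plate controls were negative control wells for no effect and 2.5 mM tranylcypromine positive control for full effect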
sEH inhibitor – inhibitors of human soluble epoxide hydrolase | P34913 | recombinant human sEH enzymatic activity assay | inhibition, % at 2 µM | 0.34% of 91,000 active; in the data active means inhibition above about 80%
An asterisk follows results filed as active; . = no result shown. This is a sample that favours compounds with a hit; in the whole collection about 27% have one here.

SMILES	CYP2C9 inhib	sEH activator	CYP2C19 act	CYP2C9 activ	CYP2C19 inhib	sEH inhibitor
Cc1ccc(CSc2nnc(-c3ccccn3)n2C)cc1	5.3	-7.7	0.8	0.9	19.5	5.5
Cc1ccc(-c2nc3cnccn3c2Nc2c(C)cccc2C)o1	63.2*	7.3	0	0.4	99.2*	-4.9
COc1ccc(N2CCN(C(=O)NC3CCCCC3)CC2)cc1	.	-14.6	.	.	.	18.8
COc1ccccc1C1=NOC(Cn2c(=O)c3c(ncn3C)n(C)c2=O)C1 (stereo unspecified)	-47.6	6.3	0.7	1.5	26.1	-6.8
O=C(Nc1ccccc1-c1nnn(CC(=O)N2CCc3ccccc3C2)n1)C1CCC1	64.6*	-6.4	0.8	0.4	20.5	4.7
Cc1ccc(CN2C(=O)CCC2C(=O)NCCCN2CCCC(C)C2)cc1 (stereo unspecified)	-0.4	4.5	1	1	-2.6	-5.2
O=C(c1cc(-c2cccc(O)c2)on1)N1CCCCC1	-93.3	.	0.5	1.9	51.0*	.
CCCCc1nc2ccccc2c(=O)n1NC(=O)c1c(O)c2c(n(CC(C)C)c1=O)CCCC2	60.3*	.	0.8	0.4	15.1	.
c1ccc2c(Cn3ccnc3)c[nH]c2c1	84.3*	12.9	0.1	0.2	86.0*	-10.0
COC(=O)c1ccc(Cn2cnc3c(cnn3-c3ccc(F)cc3)c2=O)o1	50.4*	.	0.8	0.5	15.2	.
CCOC(=O)N1CCN(C(=O)CN2C(=O)COc3ccc(C(C)(C)C)cc32)CC1	4.8	.	1.1	1	-5.2	.
Cc1cc(C(c2ccc(C)o2)c2ccc(C)o2)c(O)c([N+](=O)[O-])c1	95.4*	-0.7	0.4	0	64.7*	-2.2
CCn1c(SC(C)C(=O)O)nc2sc3c(c2c1=O)CCC3 (stereo unspecified)	74.1*	.	1.1	0.3	-5.1	.
Cc1ccc(CNC(=O)CSc2nnnn2C)cc1	24.2	3.0	0.8	0.8	16.2	-4.6
Cc1onc(-c2ccccc2Cl)c1C(=O)Nc1ccc(S(=O)(=O)NCC2CCCO2)cc1 (stereo unspecified)	67.0*	2.6	0.7	0.3	29.2	-4.8
CCOC(=O)N1CCC(NC(=O)C2CCN(S(=O)(=O)c3cccc4cccnc34)CC2)CC1	-46.3	.	1.1	1.5	-5.9	.
O=C(Nc1ccccc1C(=O)Nc1ccc2c(c1)OCO2)c1ccco1	97.3*	9.4	0.5	0	50.6*	-5.7
N#Cc1cc2c(nc1SCC(=O)N1CCCCC1)CCCC2	47.2	11.1	1.1	0.5	-9.2	-10.4
Cc1oc(C)c2c(=O)ccc3c(c12)OC(N)=C(C#N)C3c1ccccc1Cl (stereo unspecified)	53.1*	4.7	0.8	0.5	21.6	-6.9
Cn1c(N)c(C(=O)COC(=O)Cc2ccsc2)c(=O)n(C)c1=O	-7.0	.	1	1.1	-0.7	.
CSc1nc(-c2ccc(C)cc2)[nH]c1S(=O)(=O)c1ccccc1	78.5*	-20.1	0.5	0.2	46.2	22.9
CSCC[C@H](NC(=O)OC(C)(C)C)C(=O)N/N=C/c1c(C)[nH]c(=O)[nH]c1=O	9.8	-4.9	0.8	0.9	15.0	5.0
COc1ccc(NC(=O)CSc2c(C)nn(-c3nnc(C)c(=O)[nH]3)c2C)cc1	-3.6	0.5	1.1	1	-11.7	-6.1
CNc1nc(OCCNC(=O)Nc2ccccc2)nc(N2CCOCC2)n1	65.0*	1.3	0.7	0.3	33.8	-1.2
CCn1nnnc1SCC(=O)NCc1cccs1	-4.9	-8.8	0.9	1	10.4	8.4
CCn1c(=O)n(CCc2ccccc2)c(=O)c2c3c(sc21)CCCC3	-9.3	-14.9	1	1.1	-2.2	17.6
COc1ccc(CSc2nnc(Cc3sc(-c4ccccc4)nc3-c3ccccc3)o2)cc1	67.3*	-11.4	0.9	0.3	6.0	12.5
CCOC(=O)NCc1ccc(S(=O)(=O)Nc2c(C)cccc2C)cc1	29.0	9.7	0.3	0.7	74.7*	-12.2

Source: PubChem BioAssay (several laboratories)
